We go through 24 compounds from PubChem BioAssay (Tox21).

Unmarked numbers belong to inactive results. Inconclusive results are not listed. The source made the active and inactive calls. Unless noted, the call rests on the fitted dose curve.

The target in experiment [1] is Androgen receptor (Homo sapiens) (UniProt P10275). The experiment is described as follows: qHTS assay to identify small molecule agonists of the androgen receptor (AR) signaling pathway in the presence of an antagonist (AID 1259381). Further: nearly all actives have a fitted effect of over 15% in size. The essentials: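 Using human MDA-kb2 cells with an MMTV promoter–luciferase construct (AR and GR response elements), agonist activity is scored under 3.0uM nilutamide (final) co-treatment; 16hr incubation, 37C, luminescence readout via ONE-Glo.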
Androgen receptor (Homo sapiens), sequence (P10275 whole entry, looked up): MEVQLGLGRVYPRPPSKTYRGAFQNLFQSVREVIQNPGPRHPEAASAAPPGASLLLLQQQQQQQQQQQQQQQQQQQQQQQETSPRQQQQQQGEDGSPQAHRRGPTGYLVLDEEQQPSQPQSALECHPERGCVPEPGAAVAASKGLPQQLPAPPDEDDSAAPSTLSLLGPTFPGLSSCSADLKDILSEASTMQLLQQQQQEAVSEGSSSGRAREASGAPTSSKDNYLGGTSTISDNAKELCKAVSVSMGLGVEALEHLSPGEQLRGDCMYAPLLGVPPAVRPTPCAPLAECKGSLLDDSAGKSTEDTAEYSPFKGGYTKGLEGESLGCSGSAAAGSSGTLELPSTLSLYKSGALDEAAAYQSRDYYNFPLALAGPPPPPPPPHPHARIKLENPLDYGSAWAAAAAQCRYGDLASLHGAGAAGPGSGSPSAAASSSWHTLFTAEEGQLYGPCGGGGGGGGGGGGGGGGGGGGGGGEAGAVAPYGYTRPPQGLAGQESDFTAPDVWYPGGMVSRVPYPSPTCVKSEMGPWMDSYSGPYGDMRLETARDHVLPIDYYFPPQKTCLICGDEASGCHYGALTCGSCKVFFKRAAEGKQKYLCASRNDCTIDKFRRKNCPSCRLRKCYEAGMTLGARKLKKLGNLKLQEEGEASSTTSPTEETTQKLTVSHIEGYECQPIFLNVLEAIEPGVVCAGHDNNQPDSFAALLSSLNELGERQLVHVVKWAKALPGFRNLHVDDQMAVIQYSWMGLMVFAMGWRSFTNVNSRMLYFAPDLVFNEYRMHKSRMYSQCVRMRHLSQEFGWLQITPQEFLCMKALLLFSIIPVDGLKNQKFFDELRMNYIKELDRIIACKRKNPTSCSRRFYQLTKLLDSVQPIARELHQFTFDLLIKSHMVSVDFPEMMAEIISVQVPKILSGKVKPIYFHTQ
Background: In qHTS, concentration-response curves come from the screen itself.

Experiment [2] is described as follows: qHTS assay to identify small molecule antagonists of the estrogen receptor beta (ER-beta) signaling pathway - cell viability counter screen (AID 1259382; active means well fitted curve in the direction sought with a large enough effect in the repeat runs; an effect the other way counts as inactive or inconclusive; further: series mostly up to about 92 µM; nearly all actives have a fitted effect of over 55% in size). The essentials:
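Agonist-stimulated (1nM E2) ER-beta-UAS-bla HEK293T cells are incubated with library compounds for 16 hr at 37C. Cell viability is then assessed in the reporter-assay wells by adding CellTiter-Glo and reading luminescence after 30 min.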

Experiment [3] has as its target Estrogen receptor (Homo sapiens) (UniProt P03372). The experiment in a line: qHTS assay to identify small molecule agonists of the estrogen receptor alpha (ER-alpha) signaling pathway in the presence of an antagonist (AID 1259383). Further: top concentration of the series differs between compounds; nearly all actives have a fitted effect of over 15% in size. The essentials:
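Using VM7Luc4E2 cells seeded 24hr before treatment, antagonist ICI-182,780 (10.0nM final) was added, followed by compounds at 15 concentrations. Plates incubated 22hr; ONE-Glo luminescence quantified reporter activity.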

A short description of experiment [4]: qHTS assay to identify small molecule agonists or antagonists of the thyroid stimulating hormone receptor (TSHR) signaling pathway - wild type cell line counter screen (AID 1259384). The essentials:
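Wild-type Hek293 cells, 800/well, 18 h at 37C, then compound with Ro20-1724 for 30 min RT. cAMP by HTRF (cAMP-d2/anti-cAMP cryptate), 1 h RT, fluorescence read. 15 concentrations, triplicates.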

Experiment [5] concerns the target Thyrotropin receptor (Homo sapiens) (UniProt P16473). The experiment is described as follows: qHTS assay to identify small molecule antagonists of the thyroid stimulating hormone receptor (TSHR) signaling pathway (AID 1259385). Further: nearly all actives have a fitted effect of over 20% in size. The essentials:
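TSHR-HEK293 cells (800/well) plated 18 h, then compounds with Ro20-1724 and TSH at 1.5 ng/mL final, 30 min at room temperature. cAMP quantified by HTRF (cAMP-d2/anti-cAMP-cryptate, 1 h); 15 concentrations in triplicate.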

The nature of experiment [6]: qHTS assay to identify small molecule agonists of the estrogen receptor alpha (ER-alpha) signaling pathway in the presence of an antagonist - cell viability counter screen (AID 1259386; active means well fitted curve in the direction sought with a large enough effect in the repeat runs; an effect the other way counts as inactive or inconclusive;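 further: series mostly up to about 92 µM; cells exposed to compounds for 22 h at 37 °C before the viability read; nearly all actives have a fitted effect of over 30% in size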). A digest of the protocol: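 ICI-182,780 at 10.0nM final accompanies the compound titration (15 concentrations, 22hr, 37C) on VM7Luc4E2 cells. The CellTiter-Fluor fluorescence readout runs in the same wells as the luciferase assay.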

Experiment [7] addresses Progesterone receptor (Homo sapiens) (UniProt P06401). The experiment in a line: qHTS assay to identify small molecule agonists of the progesterone receptor (PR) signaling pathway (AID 1346784). Further: nearly all actives have a fitted effect of over 30% in size. Further: potency means the concentration at half of the fitted maximal effect. A digest of the protocol:
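Agonist qHTS: compounds pinned onto 3,000 PR-UAS-bla HEK 293T cells per well in charcoal-stripped serum medium, 16hr at 37C, then beta-lactamase activity measured by LiveBLAzer FRET fluorescence after 2 hours at room temperature.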

For experiment [8] the target is unchanged. The experiment is described as follows: qHTS assay to identify small molecule antagonists of the progesterone receptor (PR) signaling pathway (AID 1346795; active means well fitted inhibition curve with a large enough effect in the signal ratio in the repeat runs, not every such curve was filed as active; the % refers to the signal ratio). A digest of the protocol: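 Antagonist mode with agonist R5020 at 1 nM final and 16 hr incubation at 37C. Reporter was beta-lactamase driven by UAS in HEK293T (PR-UAS-bla), 2% charcoal-stripped serum; signal from LiveBLAzer FRET substrate, 2 hr at room temperature.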

Experiment [9] is described as follows: qHTS assay to identify small molecule antagonists of the progesterone receptor (PR) signaling pathway - cell viability counter screen (AID 1346798; active means well fitted curve in the direction sought with a large enough effect in the repeat runs; an effect the other way counts as inactive or inconclusive; further: series mostly up to about 92 µM; nearly all actives have a fitted effect of over 50% in size). A digest of the protocol:
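Cytotoxicity read as CellTiter-Glo luminescence (30 min, room temperature) in the same wells as the beta-lactamase readout. HEK293T PR-UAS-bla cells in charcoal-stripped 2% FBS received compound and R5020, then 16 h at 37C, 5% CO2.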

Experiment [10] in a line: qHTS assay to identify small molecule agonists of the progesterone receptor (PR) signaling pathway - cell viability counter screen (AID 1346799). Further: nearly all actives have a fitted effect of over 45% in size. A digest of the protocol: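 Cytotoxicity measured by CellTiter-Glo luminescence (30 min, RT) in the same wells as the PR beta-lactamase agonist read. Those HEK293T cells had 16 h compound treatment at 37 C in 2% charcoal-stripped FBS medium.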
On the % scale 0 is the no-effect control and ±100 the full control effect.

Progesterone receptor (Homo sapiens), sequence (P06401 whole entry, looked up): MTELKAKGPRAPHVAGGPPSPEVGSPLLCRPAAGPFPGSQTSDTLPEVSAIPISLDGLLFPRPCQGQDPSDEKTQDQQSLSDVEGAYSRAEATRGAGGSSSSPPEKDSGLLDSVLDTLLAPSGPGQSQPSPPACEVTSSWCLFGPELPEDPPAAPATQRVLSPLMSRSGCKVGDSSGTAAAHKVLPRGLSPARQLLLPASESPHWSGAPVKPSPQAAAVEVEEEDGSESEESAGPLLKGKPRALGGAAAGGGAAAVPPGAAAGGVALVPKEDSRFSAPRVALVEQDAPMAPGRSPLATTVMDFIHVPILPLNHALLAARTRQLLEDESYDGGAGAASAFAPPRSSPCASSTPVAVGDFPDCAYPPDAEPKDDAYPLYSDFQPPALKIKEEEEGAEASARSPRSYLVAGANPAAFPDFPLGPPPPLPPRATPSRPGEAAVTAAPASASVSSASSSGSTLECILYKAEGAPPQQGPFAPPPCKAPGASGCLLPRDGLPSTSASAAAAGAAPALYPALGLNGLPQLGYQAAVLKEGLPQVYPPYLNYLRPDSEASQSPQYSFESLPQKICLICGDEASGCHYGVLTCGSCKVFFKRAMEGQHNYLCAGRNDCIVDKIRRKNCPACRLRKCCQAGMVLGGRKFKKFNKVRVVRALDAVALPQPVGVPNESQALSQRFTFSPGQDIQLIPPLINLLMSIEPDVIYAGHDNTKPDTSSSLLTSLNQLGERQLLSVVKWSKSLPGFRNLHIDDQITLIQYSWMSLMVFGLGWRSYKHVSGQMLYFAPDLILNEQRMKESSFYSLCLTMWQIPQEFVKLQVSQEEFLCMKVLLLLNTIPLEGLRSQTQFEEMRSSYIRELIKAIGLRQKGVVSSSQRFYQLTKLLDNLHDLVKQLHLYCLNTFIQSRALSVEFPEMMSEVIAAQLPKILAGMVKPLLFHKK
Thyrotropin receptor (Homo sapiens), sequence (P16473 whole entry, looked up): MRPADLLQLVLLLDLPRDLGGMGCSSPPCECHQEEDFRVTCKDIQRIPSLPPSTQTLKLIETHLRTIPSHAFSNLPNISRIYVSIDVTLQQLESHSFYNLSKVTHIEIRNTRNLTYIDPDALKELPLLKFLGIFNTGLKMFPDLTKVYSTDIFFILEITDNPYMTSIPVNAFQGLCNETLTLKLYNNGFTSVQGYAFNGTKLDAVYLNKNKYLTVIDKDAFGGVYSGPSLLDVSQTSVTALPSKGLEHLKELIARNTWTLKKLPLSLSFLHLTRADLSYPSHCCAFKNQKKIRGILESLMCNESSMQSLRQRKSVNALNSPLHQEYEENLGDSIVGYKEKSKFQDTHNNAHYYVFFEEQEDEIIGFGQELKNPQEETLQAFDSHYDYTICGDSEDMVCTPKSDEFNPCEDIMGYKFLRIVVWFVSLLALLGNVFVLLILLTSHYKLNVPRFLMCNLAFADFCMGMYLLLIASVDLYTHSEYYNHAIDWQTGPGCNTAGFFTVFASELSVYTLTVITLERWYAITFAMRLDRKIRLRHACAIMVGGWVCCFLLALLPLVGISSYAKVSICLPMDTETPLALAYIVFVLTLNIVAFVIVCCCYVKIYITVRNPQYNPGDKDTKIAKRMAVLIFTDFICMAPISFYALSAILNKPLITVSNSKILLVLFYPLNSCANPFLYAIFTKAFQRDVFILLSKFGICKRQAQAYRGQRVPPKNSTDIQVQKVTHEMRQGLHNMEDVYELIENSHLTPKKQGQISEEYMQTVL
Estrogen receptor (Homo sapiens), sequence (P03372 whole entry, looked up): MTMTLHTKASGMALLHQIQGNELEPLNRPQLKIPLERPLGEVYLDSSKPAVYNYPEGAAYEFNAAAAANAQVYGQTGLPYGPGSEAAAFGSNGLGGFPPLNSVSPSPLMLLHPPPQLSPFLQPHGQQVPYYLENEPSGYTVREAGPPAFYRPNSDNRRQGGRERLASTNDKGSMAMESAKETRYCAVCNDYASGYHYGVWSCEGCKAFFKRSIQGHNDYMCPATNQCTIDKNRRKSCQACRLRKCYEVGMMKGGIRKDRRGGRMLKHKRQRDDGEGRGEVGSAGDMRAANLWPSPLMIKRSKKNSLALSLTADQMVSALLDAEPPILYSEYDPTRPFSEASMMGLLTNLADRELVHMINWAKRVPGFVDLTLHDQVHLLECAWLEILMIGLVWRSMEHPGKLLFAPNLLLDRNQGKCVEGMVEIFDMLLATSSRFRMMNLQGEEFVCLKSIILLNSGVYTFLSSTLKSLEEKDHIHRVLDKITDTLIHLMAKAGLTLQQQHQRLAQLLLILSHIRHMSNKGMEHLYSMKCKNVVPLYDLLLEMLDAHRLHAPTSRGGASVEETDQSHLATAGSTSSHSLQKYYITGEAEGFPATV

On to `CCN(CC)C(=O)C1CN2CCc3cc(OC)c(OC)cc3C2CC1OC(C)=O` (configuration not stated), for which the result in experiment [1], in experiment [2], in experiment [3], in [4] and in experiment [5] was inactive. The Potency entry in [6], in [7], in [8], in experiment [9] and in [10] was “inactive” each time.
Turning to `Cc1nc2n(c(=O)c1CCN1CCC(C(=O)c3ccc(F)cc3)CC1)CCS2`, the result in experiment [1], in experiment [2], in experiment [3], in experiment [4] and in experiment [5] was inactive. Besides, the Potency result in experiment [7] and in experiment [8] was “inactive” throughout.
`O=C(O)c1ccc(OCCN2CCCCC2)cc1`: the result in experiment [1], in experiment [2], in experiment [3], in [4] and in experiment [5] was inactive. For the same compound, the Potency entry in [6], in experiment [7], in experiment [8], in experiment [9] and in experiment [10] was “inactive” throughout.
`O=C(O)c1ccccc1C(=O)OCc1ccccc1`: the outcome in experiment [1], in [2], in experiment [4] and in experiment [5] was inactive. For the same compound, the Potency entry in experiment [6], in experiment [7], in [8], in experiment [9] and in experiment [10] was “inactive” each time.
For `CCCCCCCCCCCCCCCCI`, the values for the activation in experiment [1] and in [7] were 0.857% [at 19 µM] and 0.0661% [at 19 µM], respectively. Also, the activity change, negative = cytotoxicity in experiment [2] was -0.0745% [at 19 µM]; in experiment [6], -3.61% [at 19 µM]; in [9] it was 17.5% [at 18.9 µM]; in experiment [10], -9.05% [at 19 µM]. For the same compound, the cAMP activity change in experiment [4] was 5% [at 18.9 µM]. The activity change, negative = inhibition in experiment [5] was -4.61% [at 19 µM]; in experiment [8] it was -3.13% [at 18.9 µM].
`CNC(=O)NC`: the result in experiment [1], in [2], in experiment [3], in experiment [4] and in [5] was inactive. For the same compound, the Potency result in [6], in experiment [7], in [8], in [9] and in experiment [10] was “inactive” in each case.
As to `Nc1ccnc(=O)[nH]1`, the outcome in experiment [1], in experiment [2], in experiment [3], in experiment [4] and in experiment [5] was inactive. Besides, the Potency result in experiment [6], in experiment [7], in experiment [8], in experiment [9] and in experiment [10] was “inactive” throughout.
Turning to `CCCCCCCCCCCCCC(=O)OC`, the outcome in experiment [1], in experiment [2], in experiment [3], in experiment [4] and in experiment [5] was inactive. Moreover, the Potency entry in experiment [6], in experiment [7], in experiment [8] and in experiment [9] was “inactive” each time.
Consider `O=S(=O)(O)SSS(=O)(=O)O`, for which the result in experiment [1], in experiment [2], in experiment [4] and in experiment [5] was inactive. Further, the Potency entry in [6], in experiment [7], in experiment [8] and in experiment [9] was “inactive” in each case.
Regarding `O=C1OC(=O)c2cc(Oc3ccc4c(c3)C(=O)OC4=O)ccc21`, the outcome in experiment [1], in [2], in [3], in [4] and in [5] was inactive. The Potency entry in experiment [6], in experiment [7], in experiment [8], in [9] and in experiment [10] was “inactive” throughout.
With `CCCCCCCCCCC`, the result in experiment [1], in [3], in experiment [4] and in experiment [5] was inactive. Moreover, the Potency result in [6], in experiment [7] and in experiment [8] was “inactive” in each case.
Turning to `COc1cccc2sc(N)nc12`, the result in experiment [1], in experiment [2], in experiment [3], in experiment [4] and in experiment [5] was inactive. The Potency result in experiment [6], in experiment [8], in experiment [9] and in [10] was “inactive” throughout. Further, in [7], the Potency was 43.5 µM (active).
Consider `C=CCCCCCCCCCCC`, for which the activation in [1] was 2.68% [at 8.39 µM]; in experiment [3], 0.334% [at 8.39 µM]; in [7], -0.805% [at 8.39 µM]. Moreover, the cAMP activity change in [4] was 1.9% [at 8.39 µM]. The values for the activity change, negative = inhibition in experiment [5] and in experiment [8] were 3.13% [at 8.39 µM] and 5.07% [at 8.39 µM], respectively. Besides, the activity change, negative = cytotoxicity in experiment [6] was -2.37% [at 8.39 µM].
Regarding `Cc1ncc([N+](=O)[O-])n1CC(O)CCl` (configuration not stated), the result in experiment [1], in experiment [2], in experiment [4] and in experiment [5] was inactive. Besides, the Potency entry in [6], in experiment [7], in experiment [8], in [9] and in experiment [10] was “inactive” in each case.
In the case of `CC(=O)OC(C(=O)c1ccccc1)c1ccccc1` (configuration not stated), the result in experiment [1], in experiment [2], in experiment [3], in [4] and in experiment [5] was inactive. Moreover, the Potency entry in experiment [6], in experiment [7], in experiment [8] and in experiment [10] was “inactive” in each case.
Regarding `CCCOCCOCCOCCO`, the result in experiment [1], in experiment [2] and in experiment [3] was inactive. The Potency result in [6], in [7] and in experiment [9] was “inactive” in each case.
On to `CC(=O)OC[C@H]1O[C@@H](OC(C)=O)[C@H](OC(C)=O)[C@@H]1OC(C)=O`, for which the result in experiment [1], in experiment [2], in experiment [3], in experiment [4] and in experiment [5] was inactive. In addition, the Potency entry in experiment [6], in experiment [7], in experiment [8] and in experiment [9] was “inactive” throughout.
As to `CCCCC(CC)CNC(=O)CC(C)OC(=O)CCC(=O)O` (configuration not stated), the result in experiment [1], in [2], in [3], in experiment [4] and in experiment [5] was inactive. Also, the Potency result in [6], in [7], in experiment [8] and in [10] was “inactive” throughout.
Take `CCCCCCCCCCCCCCCCCCN(C)C`: the outcome in [1], in experiment [2], in experiment [3], in experiment [4] and in [5] was inactive. Moreover, the Potency result in [6], in experiment [7], in [8] and in experiment [10] was “inactive” in each case.
As to `O=C(O)c1ccccc1C(=O)Nc1ccc(S(=O)(=O)Nc2nccs2)cc1`, the result in experiment [1] and in experiment [2] was inactive. In addition, the Potency entry in experiment [6], in [7], in experiment [8], in experiment [9] and in experiment [10] was “inactive” throughout.
Take `COCC(=O)Nc1c(I)c(C(=O)NCC(O)CO)c(I)c(C(=O)N(C)CC(O)CO)c1I` (configuration not stated): the outcome in [1], in experiment [2], in [3], in [4] and in [5] was inactive. The Potency entry in experiment [6], in experiment [7], in experiment [8], in experiment [9] and in [10] was “inactive” each time.
On to `CCNC(=O)/C=C/c1cccc(Br)c1`, for which the result in experiment [1], in [2], in experiment [4] and in experiment [5] was inactive. The Potency result in experiment [6], in experiment [7], in experiment [8], in experiment [9] and in experiment [10] was “inactive” throughout.
As for `O=CN1CCOCC1`, the outcome in experiment [1], in experiment [2], in experiment [3], in [4] and in experiment [5] was inactive. In addition, the Potency entry in [6], in experiment [7], in [8] and in experiment [9] was “inactive” throughout.
With `CCC(C)(C)C1CCC(=O)CC1`, the result in experiment [1], in experiment [2], in experiment [3], in experiment [4] and in experiment [5] was inactive. In addition, the Potency result in experiment [6], in experiment [7], in [8], in [9] and in [10] was “inactive” each time.
